The supplement of paper PMC6555819

Experiments:
Assay in all cases: PBM binding z-score (relative to random genomic background probes); higher = stronger binding; sequences stand for … in GC…GCGATTGACAGCGTAGAATGAAGG
[1] = test system: FXR:RXRa (NR concentration 270 nM, RXRa partner concentration 90 nM)
Method in brief: (§1)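 Regression normalization was applied to scanned fluorescence from custom Agilent 4×180K protein-binding microarrays. Before scanning, arrays were incubated 1 h with ligand-free nuclear receptor dimers, and binding was detected with antibodies against each partner (one per run). Binding z-scores use the random background probes as reference.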

[2] = test system: LXRa homodimer (NR concentration 270 nM)
Method in brief: as §1

[3] = test system: LXRb homodimer (NR concentration 270 nM)
Method in brief: as §1

[4] = test system: PPARg:RXRa (NR concentration 180 nM, RXRa partner concentration 90 nM)
Method in brief: as §1

[5] = test system: PPARg:RXRa 270nM:90nM, anti-RXR (NR concentration 270 nM, RXRa partner concentration 90 nM)
Method in brief: as §1

[6] = test system: PPARg:RXRa 30nM:10nM, anti-RXR (NR concentration 30 nM, RXRa partner concentration 10 nM)
Method in brief: as §1

[7] = test system: PPARg:RXRa 90nM:30nM, anti-RXR (NR concentration 90 nM, RXRa partner concentration 30 nM)
Method in brief: as §1

[8] = test system: PPARg:RXRa DBDmut IVT, anti-RXR (DBD mutation: RXRa K156A/R161A, NR concentration 270 nM, RXRa partner concentration 90 nM)
Method in brief: as §1

[9] = test system: LXRa:RXRa (NR concentration 270 nM, RXRa partner concentration 90 nM)
Method in brief: as §1

[10] = test system: PPARa:RXRa (NR concentration 270 nM, RXRa partner concentration 90 nM)
Method in brief: as §1

Sequence	PBM binding z-score [1]	PBM binding z-score [2]	PBM binding z-score [3]	PBM binding z-score [4]	PBM binding z-score [5]	PBM binding z-score [6]	PBM binding z-score [7]	PBM binding z-score [8]	PBM binding z-score [9]	PBM binding z-score [10]
TTGCCTAGGTCATTGGGCCAGTATAGTACGCATC	4.6	0.781	0.088	3.36	3.63	1	2.47	2.65	–	–
CCTTACGGGTCACTGACAGGTTATAGCGTTTGGA	5.14	0.362	0.00055	4.5	4.32	1.5	2.78	2.91	–	–
CGTCAAAGTTCAACTGAGGTAACGTAAAGCACGC	7.32	5.02	2	5.04	5.58	2.33	4.11	0.26	–	–
GGAACGAGGGCATTCGAGTTCATAGCATGGCGAT	3.41	6.2	-0.617	1.4	1.33	-0.096	0.725	2.82	–	–
CCTTACGGGTCACTCCAGGTTATATCATCGGAGT	4.99	2.49	0.56	3.65	3.72	0.84	2.78	2.96	–	–
CCTACTGGGCCACGAAAGGCCATTGATTCAGTGA	-0.0775	-0.396	-0.835	1.34	1.21	-0.199	0.589	5.23	–	–
AGTCAAAGTTCATCTAGGTCACGTAAGATATGCT	7.54	7.38	2.1	7.93	7.25	4.56	6.61	3.49	–	–
GCTTACGGGTCCAAGGTTATAGCATGAATAGAAT	0.369	-0.143	-0.0563	1.97	2.86	1.43	2.47	0.18	–	–
CCTACTGGGCCACTAAAGGTCATTGATTCAGTGA	3.27	8.29	1.27	4.06	4.89	2.26	4.15	5.49	–	–
ACTTACGGGTCTACGAGGTTATAGCACGCGTATA	0.283	0.149	0.121	0.708	0.426	0.256	0.0516	-0.0713	–	–
TCTCGGAGGACACAAAGGTCAGAGCTTTCCAGAG	3.05	2.17	-0.2	3.27	4.43	3.16	4.07	1.57	–	–
CGAACTAGGTCATTGACAGGACAATGAATAGTAA	4.51	0.605	-0.0587	7.97	6.6	3.9	5.84	8.11	–	–
CGAACTACGTCATCCAGGACAGTGAATACATTGA	–	0.121	-0.033	0.703	-0.106	0.193	-0.145	0.257	-0.0453	-0.0578
TCTAGTCGGTCAAAGGTCACACACTCGAAATGCG	6.97	5.28	2.21	–	10.2	11.1	11.4	5.17	–	–
TCTCGGAGGAAACGAAAGGTCAGAGCTCGACATC	1.86	2.91	-0.0498	1.74	3.9	2.92	3.77	1.21	–	–
